Source: ChEMBL document CHEMBL5606458, “ASAP - ZIKV NS2B-NS3 protease fluorescence single point” (2024)
About 160 (5.9%) of roughly 2,700 compounds showed an effect of 50% or more. Shown is part of a subset that was picked to be rich in strong results.

Molecular target: Nonstructural protein 3 (Zika virus) (UniProt A0A024AXB9)
Sequence (A0A024AXB9 as listed by the source): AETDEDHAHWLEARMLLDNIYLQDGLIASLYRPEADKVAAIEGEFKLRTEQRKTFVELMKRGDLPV

O=C(Nc1cccc(N2CCNCC2)c1)c1cccc2ncccc12
inhibition (PRVABC59, Concentration 49.5 uM, Number of replicates 2.0, Standard deviation 0.4660025311194914 %): 12.8% | inhibition (PRVABC59, Concentration 99.01 uM, Number of replicates 2.0, Standard deviation 1.8240670503820091 %): 21.1% | inhibition (PRVABC59, Concentration 198.0 uM, Number of replicates 2.0, Standard deviation 0.426059457023535 %): 34.4%

CCn1ccnc(N2CC[C@@H](Cc3ccncc3)C2)c1=O
inhibition (PRVABC59, Concentration 50.0 uM, Number of replicates 2.0, Standard deviation 17.324672814645545 %): 18.6% | inhibition (PRVABC59, Concentration 100.0 uM, Number of replicates 2.0, Standard deviation 1.6917913579666908 %): 12.9% | inhibition (PRVABC59, Concentration 200.0 uM, Number of replicates 2.0, Standard deviation 5.92774721773736 %): 23.1%

CC(C)c1cc(CN2CCC3(CC2)C(=O)NCc2ccccc23)n[nH]1
inhibition (PRVABC59, Concentration 49.5 uM, Number of replicates 2.0, Standard deviation 2.3847652893231714 %): 1.4% | inhibition (PRVABC59, Concentration 99.01 uM, Number of replicates 2.0, Standard deviation 4.553677158798315 %): 2.83% | inhibition (PRVABC59, Concentration 198.0 uM, Number of replicates 2.0, Standard deviation 2.2809894644583135 %): 6.37%

O=S(=O)(c1c[nH]c2ccccc12)N1CCC(c2cnc3ccc[nH]c2-3)CC1
inhibition (PRVABC59, Concentration 49.5 uM, Number of replicates 2.0, Standard deviation 0.9724228784365659 %): 34% | inhibition (PRVABC59, Concentration 99.01 uM, Number of replicates 2.0, Standard deviation 0.1115050511195736 %): 36.4% | inhibition (PRVABC59, Concentration 198.0 uM, Number of replicates 2.0, Standard deviation 2.3986425606638684 %): 29%

CCn1ccnc(N2CC[C@H](c3ccc(OC)nc3)C2)c1=O
inhibition (PRVABC59, Concentration 50.0 uM, Number of replicates 2.0, Standard deviation 2.450630192539874 %): 10.5% | inhibition (PRVABC59, Concentration 100.0 uM, Number of replicates 2.0, Standard deviation 0.40502109894604904 %): 17.9% | inhibition (PRVABC59, Concentration 200.0 uM, Number of replicates 2.0, Standard deviation 0.08715563662307181 %): 30.5%

CCCN(C)C(=O)c1cc(Cl)ccc1NS(=O)(=O)c1ccc(Oc2ccccc2Cl)cc1
inhibition (PRVABC59, Concentration 49.5 uM, Number of replicates 2.0, Standard deviation 1.6827651888895978 %): 30.1% | inhibition (PRVABC59, Concentration 99.01 uM, Number of replicates 2.0, Standard deviation 1.553741884480168 %): 42.7% | inhibition (PRVABC59, Concentration 198.0 uM, Number of replicates 2.0, Standard deviation 1.4828704414225533 %): 51.4%

CCCCCNC(=O)c1cc(Cl)ccc1NS(=O)(=O)c1ccc(Oc2ccccc2Cl)cc1
inhibition (PRVABC59, Concentration 49.5 uM, Number of replicates 2.0, Standard deviation 0.82866638448688 %): 30.5% | inhibition (PRVABC59, Concentration 99.01 uM, Number of replicates 2.0, Standard deviation 0.1903473061675686 %): 14.2%

CN(CCS(N)(=O)=O)C(=O)c1cc(Cl)ccc1NS(=O)(=O)c1ccc(Oc2ccccc2Cl)cc1
inhibition (PRVABC59, Concentration 49.5 uM, Number of replicates 2.0, Standard deviation 4.192376018410405 %): 8.99% | inhibition (PRVABC59, Concentration 99.01 uM, Number of replicates 2.0, Standard deviation 3.3291863073712813 %): 17.3% | inhibition (PRVABC59, Concentration 198.0 uM, Number of replicates 2.0, Standard deviation 0.7795966632269805 %): 72.5%
